Screening results (PubChem BioAssay)
MOR-DOR inv ag = mu-delta opioid heterodimer inverse agonism; AID 504357; inhibition, % at 9.3 µM; actives 0.21% (n = 340,000); cell-based MOR-DOR heterodimer luminescence; in the data active = inhibition above about 22%, passing the limit was not always enough
HTR5A inv ag = HTR5A inverse agonism, opioid heterodimer counter-screen; P47898; HTR5A cell line, luminescence; inhibition, % at 9.3 µM; actives 0.083% (n = 340,000); AID 504634; in the data active = inhibition mostly above about 23%, no sharp cut-off; inactive = mostly below about 18%
HTR5A ag = HTR5A agonism, opioid heterodimer counter-screen | HTR5A agonist assay, luminescence, cell-based | activation, % at 9.3 µM | actives 0.61% (n = 340,000) | AID 504692; in the data active = activation mostly above about 9.5%, no sharp cut-off; inactive = mostly below about 7.6%
MOR-DOR ag-1 = agonists of human mu-delta opioid receptor heterodimerization; P35372+P41143; activation, % at 9.3 µM; actives 0.3% (n = 340,000); AID 504326; cells, OPRM1-OPRD1 heterodimerization, luminescence
MOR-DOR ag-2 = counter-screen for HTR5A agonists: OPRM1-OPRD1 heterodimerization agonism | shares compounds with HTR5A ag | U2OS counter-screen cells, complementation luminescence, 3 h | activation, % at 9.3 µM | actives 13% (n = 800) | AID 504913
HTR5A ag confirm = confirmation of human HTR5A agonists. shares compounds with HTR5A ag. HTR5A agonist cell assay, luminescence. activation, % at 9.3 µM. actives 17% (n = 800). AID 504915; in the data active = activation above about 17%
Hits are given with their value; n = inactive; x = no result shown; ! = repeats disagree. Compounds with a hit are over-represented: about 1.1% of the library has one in this group of screens. Rule as the data show it, unless noted: active = activation above about 18%; inactive = the rest.

SMILES	MOR-DOR inv ag	HTR5A inv ag	HTR5A ag	MOR-DOR ag-1	MOR-DOR ag-2	HTR5A ag confirm
COc1ccc(/C=C(/C(=O)c2cccs2)N2C=CC=CC2=C(C#N)C#N)cc1	n	n	n	n	x	x
Nc1c(C(=O)Nc2ccc(S(=O)(=O)N3CCCC3)cc2)sc2nc3ccc(OC(F)(F)F)cc3cc12	n	n	15	n	24	n
Cc1cccc(-n2ncc3c(NCc4ccc5c(c4)OCO5)ncnc32)c1	n	n	n	n	x	x
Cc1c(C(=O)Nc2ccncc2)sc2nc(-c3ccc(F)cc3)cn12	n	n	19	n	n	n
COc1ccc(N2CCN(C(c3cccs3)C(C)NC(=O)c3ccco3)CC2)cc1 (configuration not stated)	n	n	n	n	x	x
CCOC(=O)c1ccc(Nc2nc(-c3cccnc3)nc3ccccc23)cc1	n	n	29	n	n	n
C/C(=N/NS(=O)(=O)c1ccc(Br)cc1)c1ccc(NC(=O)c2ccc(C)o2)cc1	n	n	17	n	n	n
C/C(=N\NS(=O)(=O)c1ccc(C)c([N+](=O)[O-])c1)c1cc2ccccc2o1	n	n	27	n	19	n
Cc1ccccc1NC1=C/C(=N\S(=O)(=O)c2ccc(C(=O)O)cc2)c2ccccc2C1=O	n	n	n	n	x	x
C=CCn1c(=NC(=O)c2cccs2)sc2cccc(OC)c21	n	n	n	n	x	x
CCn1c(C)nc2cc(C(=O)NN=Cc3ccccc3OC(F)F)ccc21	n	n	18	n	n	n
O=C(c1cnccn1)N(Cc1cccs1)C1(C(=O)NC2CCCCC2)CCCCC1	n	n	n	n	x	x
Cc1ccccc1OCC(=O)NCCN(C)C	n	n	n	n	x	x
COc1ccc(OC)c(Nc2nc(N)nc(CCl)n2)c1	n	n	17	n	n	n
Cc1nc(Nc2ccc(Cl)cc2)c(C#N)c(=O)[nH]1	n	n	16	n	n	n
O=C(O)c1ccc2c(c1)N(Cc1ccccc1F)C(=O)c1ccccc1S2=O (configuration not stated)	n	n	16	n	n	n
Cc1ccc2c(c1)Oc1ccc(NC(=O)CCl)cc1C(=O)N2	n	n	15	n	n	n
CC1CN(C(=O)c2cc3ccccc3cc2O)CC(C)O1 (configuration not stated)	n	n	n	n	x	x
O=C(N/N=C/c1cn(Cc2cccc(F)c2)c2ccccc12)c1cc(O)cc(O)c1	n	n	17	n	284	n
CNC(=S)NCc1ccc(Cl)cc1	n	n	n	n	x	x
CCC(=O)NC(c1ccc(OC)cc1)c1c(O)ccc2ccccc12 (configuration not stated)	n	n	n	n	x	x
O=C(NC1CCCCC1)c1cc2ccccc2cc1O	n	n	17	n	n	n
CN(C)c1ccc(N=Nc2nc3ccccc3n2C)cc1	n	n	n	n	x	x
COc1ccc(NC(=O)C2CCCN(CCCc3ccccc3)C2)cc1OCC(C)C (configuration not stated)	n	n	16	n	n	n
Cc1cc(C)n2nc(C(=O)OCC(=O)Nc3ccc(C)c(S(=O)(=O)N(C)C)c3)nc2n1	n	n	n	n	x	x
SMILES	MOR-DOR inv ag	HTR5A inv ag	HTR5A ag	MOR-DOR ag-1	MOR-DOR ag-2	HTR5A ag confirm
COc1ccc(C2C(C#N)=C(N)OC3=C2C(=O)CC(C)(C)C3)cc1Cn1nc(C)c([N+](=O)[O-])c1C (configuration not stated)	n	n	n	n	x	x
CSc1cc(-c2ccc(Cl)cc2)[nH]c(=O)c1C#N	n	n	17	n	n	n
N#CC1=C2N=C(N)c3c(sc4c3CCCCC4)N2C2=C(C(=O)CCC2)C1c1ccccc1 (configuration not stated)	n	n	n	n	x	x
COc1ccc2c(Cl)c(-c3nnc(SCC(N)=O)n3C)sc2c1	n	n	n	n	x	x
CCOC(=O)N1CCN(c2c(NCC3CCCO3)c(=O)c2=O)CC1 (configuration not stated)	n	n	n	n	x	x
Cc1[nH]nc(-c2ccc(OCc3cnn(-c4ccccc4)c3)c(C)c2O)c1Oc1ccccc1	n	n	22	n	19	n
COc1cccc(/C=C(/C(=O)OCC(=O)NC2CCCCCCC2)c2ccccc2)c1	n	n	n	n	x	x
CC(=O)NC1C(=O)N(Cc2ccccc2)c2ccc(Br)cc21 (configuration not stated)	n	n	n	n	x	x
COc1ccc(CN2C(=O)C(CC(C)C)Nc3ncnc(N4CCN(c5ccccc5)CC4)c32)cc1 (configuration not stated)	n	n	n	n	x	x
Cc1c(NC(=O)Oc2ccccc2)sc(=S)n1C	n	n	15	n	n	43
Cc1c(OCC(=O)NC(Cc2c[nH]c3ccc(O)cc23)C(=O)O)ccc2c3c(c(=O)oc12)CCC3 (configuration not stated)	n	n	n	n	x	x
CC1=NN(c2ccc(C)c(C)c2)C(=O)/C1=C\C=C\c1ccc([N+](=O)[O-])o1	n	n	16	n	n	n
COc1ccc(CNC(=O)COC(=O)CN2C(=O)C(C)Oc3ccc(C)cc32)cc1 (configuration not stated)	n	n	n	n	x	x
CC1=C(C(=O)OC(C)C)C(c2c[nH]c3ccccc23)n2ncnc2N1 (configuration not stated)	n	n	n	n	x	x
Cc1ccc(S(=O)(=O)N2CCOC2CNC(=O)C(=O)NCCc2c[nH]c3ccccc23)cc1 (configuration not stated)	n	n	54	n	n	n
COc1ccc(-c2n[nH]c(C(F)(F)F)c2-c2cc3ccccc3o2)c(O)c1	n	n	n	n	x	x
Cc1c(CCOC(=O)c2cc([N+](=O)[O-])cc([N+](=O)[O-])c2)sc[n+]1CC(=O)c1ccccc1	n	n	n	n	x	x
O=C(NCc1ccccc1)c1ccc(F)c(F)c1	n	n	14	n	n	n
CCCNC(=O)c1ccccc1NC(=O)COc1cccc2c1OC(C)(C)C2	n	n	27	n	n	n
Cc1ccc(Cn2c(=N)n(CC(=O)c3ccccc3)c3ccccc32)cc1	n	n	21	n	n	n
Cn1cc(S(=O)(=O)NCc2cccs2)c(=O)n(C)c1=O	n	n	19	n	n	n
Cc1occc1C(=O)N/N=C/c1ccc(OCc2ccccc2)cc1	n	n	n	n	x	x
COC(=O)c1ccc(NC(=O)c2cc[n+](Cc3ccccc3)cc2)cc1	n	n	15	n	n	n
CCC(C)NC(=O)c1cc(-c2ccc(OC)cc2)on1 (configuration not stated)	n	n	n	n	x	x
O=C(NCCc1c[nH]c2ccccc12)C(=O)NCC1OCCCN1S(=O)(=O)c1ccc(F)cc1 (configuration not stated)	n	n	16	n	n	24
